Assay results published in publication PMC5540273 (PLoS ONE, 2017).
Several values for one entry are separate records, joined by “and”; a condition that tells them apart may be missing. Equal entries are not always repeated. Where two headings read alike, the source gives them in different places.

How the values were obtained:
EPHA3 = conditions: concentration: 1 μM, replicates: in singlicate, n = 1
EPHA4 = conditions: concentration: 1 μM, replicates: in singlicate, n = 1
EPHA5 = conditions: concentration: 1 μM, replicates: in singlicate, n = 1
EPHA6 = conditions: n = 1
EPHA7 = conditions: concentration: 1 μM, replicates: in singlicate; n = 1
EPHA8 = conditions: concentration: 1 μM, replicates: in singlicate; n = 1
EPHB1 = conditions: concentration: 1 μM, replicates: in singlicate, n = 1
EPHB2 = conditions: concentration: 1 μM, replicates: in singlicate, n = 1
EPHB3 = conditions: concentration: 1 μM, replicates: in singlicate; n = 1
EPHB4 = conditions: concentration: 1 μM, replicates: in singlicate; n = 1
[1] = concentration: 1 μM, replicates: in singlicate
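Also: KINOMEscan kinase panel screen.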

| Compound | %Inh (EPHA3) [%] | %Inh (EPHA4) [%] | %Inh (EPHA5) [%] | %Inh (EPHA6; [1]) [%] | %Inh (EPHA7) [%] | %Inh (EPHA8) [%] | %Inh (EPHB1) [%] | %Inh (EPHB2) [%] | %Inh (EPHB3) [%] | %Inh (EPHB4) [%] | %Inh (EPHA3; 1 µM) | %Inh (EPHA4; 1 µM) | %Inh (EPHA5; 1 µM) | %Inh (EPHA6; concentration: 1 μM, replicates: in singlicate, 1 µM) | %Inh (EPHB1; 1 µM) | %Inh (EPHB2; 1 µM) | %Inh (EPHA6; 1 µM) [%] |
| --- | --- | --- | --- | --- | --- | --- | --- | --- | --- | --- | --- | --- | --- | --- | --- | --- | --- |
| CN(C1=C(c2ccccc2)C(=O)NC1=O)c1ccccc1 [SB-334860] | 24 | 6 | 6 | 10 | 2 | 6 | 8 | 20 | 11 | 9 | – | – | – | – | – | – | – |
| O=C(Nc1cccc(-c2nn3ncccc3c2-c2ccnc(Nc3cccc(C(F)(F)F)c3)n2)c1)c1c(F)cccc1F [GSK299495] | 0 | 8 | 0 | 11 | 54 | 49 | 29 | 0 | 14 | 9 | – | – | – | – | – | – | – |
| Cl.Cl.Cl.Fc1ccc(-c2ncn(C3CCNCC3)c2-c2ccnc(Nc3ccccc3)n2)cc1 [SB-238039] | – | – | – | – | 0 | 10 | – | – | 0 | 0 | 34% and 25% | 8% and 0% | 7% and 10% | 18% and 0% | 31% and 0% | 25% and 0% | – |
| CSc1ccc(-c2cc3ncnc(SCC(=O)O)c3s2)cc1 | 0 | 5 | 13 | 6 | 0 | 0 | 4 | 0 | 15 | 18 | – | – | – | – | – | – | – |
| Fc1ccc(-c2nn3c(OCC(F)(F)F)cccc3c2-c2ccncc2)cc1 [GW514784] | 24 | 3 | 0 | 11 | 0 | 13 | 16 | 0 | 6 | 1 | – | – | – | – | – | – | – |
| COc1cc2c(cc1OCCN1CCN(C)CC1)ncc1c3ccc(C#N)cc3[nH]c21 | 18 | 1 | 0 | 0 | 0 | 0 | 10 | 0 | 2 | 0 | – | – | – | – | – | – | – |
| O=C1NC(=O)C(N2CCc3ccccc32)=C1c1cccc(Cl)c1 [SB-408010] | 0 | 19 | 17 | 18 | 0 | 0 | 0 | 3 | 23 | 22 | – | – | – | – | – | – | – |
| CCc1ccnc(/C=C/c2n[nH]c3cc(Sc4ccccc4C(=O)NC)ccc23)c1 | 0 | 1 | 5 | 0 | 2 | 7 | 4 | 0 | 0 | 0 | – | – | – | – | – | – | – |
| Cc1cn2c(=O)cc(N3CCOCC3)nc2n1Cc1cccc(Cl)c1Cl [GSK2334006] | 0 | 19 | 0 | 10 | 7 | 21 | 16 | 7 | 17 | 19 | – | – | – | – | – | – | – |
| Cc1cccc(-c2nc(-c3ccc(S(C)(=O)=O)cc3)sc2-c2ccncc2)c1 | 9 | 48 | 1 | 44 | 19 | 21 | 14 | 13 | 34 | 41 | – | – | – | – | – | – | – |
| CCc1nc(-c2cccc(C)c2)c(-c2ccnc(NCc3ccccc3)c2)s1 | 0 | 0 | 0 | 17 | 4 | 11 | 15 | 6 | 0 | 3 | – | – | – | – | – | – | – |
| COCCNC(=O)c1ccc(-c2cc(C(=O)NC3CC3)cc(F)c2C)cc1 [GW868318] | 38 | 21 | 25 | 30 | 4 | 12 | 16 | 7 | 23 | 32 | – | – | – | – | – | – | – |
| COc1ccc(Nc2ncc(C#N)c(Nc3ccccc3C(N)=O)n2)cc1N1CCN(C)CC1.Cl [GSK1558669] | 95 | 61 | 35 | 86 | 81 | 29 | 98.6 | 59 | 28 | 76 | – | – | – | – | – | – | – |
| O=c1cc(N2CCOCC2)nc2n(Cc3cccc(Cl)c3Cl)c(C3CC3)nn12 [GSK2358994] | 0 | 11 | 6 | – | 0 | 9 | 0 | 0 | 7 | 3 | – | – | – | – | – | – | 0 |
| Nc1nccc(-c2c(-c3ccc(F)cc3)ncn2C2CCN(CC(F)(F)F)CC2)n1 [SB-236560] | 0 | 0 | 0 | 0 | 0 | 0 | 0 | 14 | 0 | 0 | – | – | – | – | – | – | – |
| Cn1ccc2ncnc(Oc3ccc(NC(=O)Nc4ccncc4)c(Cl)c3)c21 | 0 | 14 | 0 | 16 | 0 | 0 | 0 | 2 | 6 | 1 | – | – | – | – | – | – | – |
| Cc1c2ccc(N(C)c3ccnc(Nc4cccc(S(N)(=O)=O)c4)n3)cc2nn1Cc1ccccc1.Cl.Cl [GW787226] | 15 | 21 | 0 | 19 | 0 | 39 | 12 | 20 | 7 | 0 | – | – | – | – | – | – | – |
